Assay [1] addresses Paired box protein Pax-6 (Homo sapiens) (UniProt P26367). The experiment in a line: ATG_Pax6_CIS: Attagene CIS-FACTORIAL HepG2 Assay for human Paired Box 6 (PAX6) (AID 2282956). The note with it: HepG2 CIS-FACTORIAL PAX6 reporter transcription, RNA readout; actives raise or lower the signal. The gist of the method:
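Transient MRTU transfection of HepG2 → compound exposure 24 h → TriZol RNA, oligo(dT) RT → PCR, 6-FAM primer extension, HpaI cut → capillary electrophoresis; activity fitted both directions against DMSO.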

Assay [2] can be described thus: ATG_PXRE_CIS: Attagene CIS-FACTORIAL HepG2 Assay for human Pregnane X Receptor Element (PXRE) (AID 2282957). The note with it: HepG2 Attagene CIS-FACTORIAL PXRE reporter, mRNA; actives raise or lower the signal. Put shortly:
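Transiently transfected HepG2 cells were dosed and incubated for 24 h. RNA was then isolated, DNase-treated, reverse-transcribed and reporter sequences amplified. Labeled, HpaI-digested fragments were quantified by capillary electrophoresis against DMSO.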

The nature of assay [3]: ATG_PPRE_CIS: Attagene CIS-FACTORIAL HepG2 Assay for human Peroxisome Proliferator-activated Response Element (PPRE) (AID 2282958). The settings on record: HepG2 PPRE cis-element reporter, Attagene transcription factor profiling; actives raise or lower the signal. Put shortly: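 Read-out: fluorescent reporter mRNA fragments resolved by capillary electrophoresis after RT-PCR. HepG2 cells carried transiently transfected PPRE-driven cis reporter constructs and were dosed for 24 h; gain or loss of signal fitted relative to DMSO.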

Assay [4] in a line: ATG_RORE_CIS: Attagene CIS-FACTORIAL HepG2 Assay for human RAR-related Orphan Receptor Element (RORE) (AID 2282959). The note with it: HepG2 Attagene cis-factorial RORE reporter, mRNA; actives raise or lower the signal. Put shortly:
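Readout: fluorescent reporter mRNA by RT-PCR plus capillary electrophoresis, 24 h after dosing transfected HepG2 cells. Endogenous transcription factor activity on a cis promoter element is measured. Gain or loss of signal fitted against DMSO.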

Assay [5] is described as follows: ATG_Sox_CIS: Attagene CIS-FACTORIAL HepG2 Assay for human SRY-box transcription factor (SOX) (AID 2282960). The settings on record: HepG2 Attagene cis-factorial SOX reporter, mRNA; actives raise or lower the signal. The gist of the method: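 Read-out: fluorescent RT-PCR products of SOX1-linked reporter transcripts resolved by capillary electrophoresis, fitted bidirectionally against DMSO. Transiently transfected HepG2 cells, 24 h after chemical exposure, endogenous transcription factor activity.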

The target of assay [6] is Transcription factor Sp1 (Homo sapiens) (UniProt P08047). The experiment in a line: ATG_Sp1_CIS: Attagene CIS-FACTORIAL HepG2 Assay for human Specificity Protein 1 (Sp1) (AID 2282961). The note with it: HepG2 Sp1 cis-reporter transcription, actives raise or lower the signal. The gist of the method:
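Read-out: fluorescence of 6-FAM-labeled, HpaI-digested RT-PCR products separated by capillary electrophoresis. HepG2 cells carried transfected cis-element reporter units and were exposed to chemicals for 24 h; gain or loss of signal fitted relative to DMSO.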

Assay [7] in a line: ATG_SREBP_CIS: Attagene CIS-FACTORIAL HepG2 Assay for human Sterol Regulatory Element Binding (SREBP) (AID 2282962). The note with it: HepG2 Attagene cis-factorial SREBP reporter, mRNA; actives raise or lower the signal. The gist of the method: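 Transfected HepG2 (cis-regulated reporter library, endogenous TFs) → compound 24 h → total RNA → oligo(dT) RT → reporter-specific PCR → FAM primer extension, HpaI cut → CE fluorescence. Fit bidirectional vs DMSO.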

Assay [8] addresses Signal transducer and activator of transcription 3 (Homo sapiens) (UniProt P40763). The assay can be described thus: ATG_STAT3_CIS: Attagene CIS-FACTORIAL HepG2 Assay for human Signal Transducer and Activator of Transcription 3 (STAT3) (AID 2282963). The settings on record: HepG2, Attagene cis-factorial STAT3 reporter transcription; actives raise or lower the signal. The gist of the method: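 After a 24 h compound incubation, total RNA from MRTU-transfected HepG2 cells was converted to cDNA and reporter sequences PCR-amplified, labelled and profiled by capillary electrophoresis. Gain and loss of signal were referenced to DMSO.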

A short description of assay [9]: ATG_TA_CIS: Attagene CIS-FACTORIAL HepG2 Assay for human TA Basal Promoter (AID 2282964). The settings on record: HepG2 Attagene CIS-factorial TA basal promoter reporter; actives raise or lower the signal. Put shortly: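 Fluorescence from labelled RT-PCR reporter fragments, separated by capillary electrophoresis, gives the signal. Cells: HepG2 transiently carrying multiple reporter units, 24 h chemical dosing. Gain or loss relative to DMSO.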

A short description of assay [10]: ATG_TCF_b_cat_CIS: Attagene CIS-FACTORIAL HepG2 Assay for human T-Cell-Factor with beta-catenin (TCF/b-cat) (AID 2282965). The note with it: HepG2 TCF/beta-catenin cis-reporter transcription, actives raise or lower the signal. Put shortly: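 Measured: reporter mRNA in HepG2 transiently transfected with cis-promoter reporter units, 24 h after chemical addition. Fitting was bidirectional, DMSO as negative control.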

The nature of assay [11]: ATG_TAL_CIS: Attagene CIS-FACTORIAL HepG2 Assay for human TAL Basal Promoter (AID 2282966).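 Note: background control endpoint measuring basal TAL promoter reporter mRNA not a specific factor.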 The settings on record: HepG2 Attagene cis-factorial TAL promoter reporter; actives raise or lower the signal. Put shortly: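 Readout: reporter mRNA, fluorescence by CE. System: HepG2, transient multi-reporter transfection, endogenous TF activity. Exposure: 24 h. Analysis: bidirectional, DMSO-normalized; background control.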

Assay [12] is described as follows: ATG_VDRE_CIS: Attagene CIS-FACTORIAL HepG2 Assay for human Vitamin D Receptor Element (VDRE) (AID 2282968). The settings on record: HepG2 VDRE cis-reporter transcription, actives raise or lower the signal. Put shortly: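 In transiently transfected HepG2 liver cells, gain or loss of reporter mRNA after 24 h exposure is scored relative to DMSO, using fluorescence detection by capillary electrophoresis of RT-PCR products.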

Assay [13] concerns the target Estrogen receptor (Homo sapiens) (UniProt P03372). The assay can be described thus: ATG_ERa_TRANS: Attagene TRANS-FACTORIAL HepG2 Assay for human Estrogen Receptor alpha (ERa) (AID 2282970; active = hit-call score of the fitted dose curve at least 0.9, where 1 is the maximum). The settings on record: HepG2 Attagene TRANS ERa GAL4 reporter, mRNA. Put shortly:
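Transactivation via ERa-Gal4 chimera in HepG2; 24 hour incubation; reporter mRNA detected by fluorescence RT-PCR and capillary electrophoresis.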

The target of assay [14] is X-box-binding protein 1 (Homo sapiens) (UniProt P17861). The experiment in a line: ATG_Xbp1_CIS: Attagene CIS-FACTORIAL HepG2 Assay for human X-box Binding Protein 1 (XBP1) (AID 2282972). The settings on record: HepG2 XBP1 cis-element reporter, Attagene multiplex; actives raise or lower the signal. The gist of the method: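 HepG2, transient MRTU transfection (cis-promoter driven), 24 h compound exposure. Total RNA → oligo(dT) RT → PCR → 6-FAM labeling → HpaI cut → CE. Bidirectional fit vs DMSO.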

Assay [15] in a line: ATG_M_19_TRANS: Attagene TRANS-FACTORIAL HepG2 Assay for M19 Transcription Factor (Internal Marker) (AID 2282974; active = hit-call score of the fitted dose curve at least 0.9, where 1 is the maximum). The note with it: HepG2 Attagene TRANS-FACTORIAL M19 internal marker reporter. Put shortly: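 24 h chemical exposure of transiently transfected HepG2 (MRTU library). RNA → oligo(dT) RT → PCR → 6-FAM labelling → HpaI cut → CE fluorescence. Positive-direction fit vs DMSO baseline; background internal-marker readout.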

Assay [16] in a line: ATG_GAL4_TRANS: Attagene TRANS-FACTORIAL HepG2 Assay for GAL4 (Internal Marker) (AID 2282976; active = hit-call score of the fitted dose curve at least 0.9, where 1 is the maximum). The note with it: HepG2 Attagene TRANS GAL4 internal marker reporter. The gist of the method:
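Fluorescence from capillary electrophoresis of labelled RT-PCR products quantifies reporter mRNA induction after 24 h dosing of HepG2 cells carrying transfected GAL4-UAS reporter transcription units. Vehicle DMSO serves as baseline.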

The target in assay [17] is Estrogen-related receptor gamma (Homo sapiens) (UniProt P62508). The assay can be described thus: ATG_ERRg_TRANS: Attagene TRANS-FACTORIAL HepG2 Assay for human Estrogen-Related Receptor gamma (ERRg) (AID 2282977; active = hit-call score of the fitted dose curve at least 0.9, where 1 is the maximum;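 note: hits increase reporter signal over DMSO so potencies reflect activators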). The settings on record: HepG2 Attagene TRANS reporter, ERRg transactivation. Put shortly:
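HepG2 cells transiently transfected with multiplexed GAL4-UAS reporter units and chimeric NR-Gal4 constructs were exposed to test chemicals for 24 h. Reporter mRNA was measured by RT-PCR, 6-FAM primer extension, HpaI digestion and capillary electrophoresis; gain-of-signal versus DMSO.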

In assay [18] the target is Nuclear receptor subfamily 1 group I member 3 (Homo sapiens) (UniProt Q14994). The experiment in a line: ATG_CAR_TRANS: Attagene TRANS-FACTORIAL HepG2 Assay for human Constitutive Androstane Receptor (CAR) (AID 2282969; active = hit-call score of the fitted dose curve at least 0.9, where 1 is the maximum;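 note: activators raise reporter mRNA above DMSO so AC50 marks induction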). The note with it: HepG2 Attagene TRANS-FACTORIAL CAR reporter. Put shortly: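 Readout is reporter mRNA induction, quantified by fluorescent primer extension and capillary electrophoresis after RT-PCR. Cells were HepG2 transiently carrying chimeric NR-Gal4 constructs with GAL4-UAS reporters, treated for 24 h; activity scored upward from DMSO.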

A short description of assay [19]: ATG_TGFb_CIS: Attagene CIS-FACTORIAL HepG2 Assay for human Transforming Growth Factor (TGF) (AID 2282967). The note with it: HepG2 Attagene CIS TGFb reporter, mRNA transcription; actives raise or lower the signal. The gist of the method: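 Bidirectional fitting relative to DMSO gave the endpoint. Underlying data: reporter mRNA from HepG2 cells carrying transiently transfected cis-regulated reporter constructs, harvested 24 h after dosing and analyzed by RT-PCR and capillary electrophoresis.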

For assay [20], the target named is Steroid hormone receptor ERR1 (Homo sapiens) (UniProt P11474). The experiment in a line: ATG_ERRa_TRANS: Attagene TRANS-FACTORIAL HepG2 Assay for human Estrogen-Related Receptor alpha (ERRa) (AID 2282971; active = hit-call score of the fitted dose curve at least 0.9, where 1 is the maximum). The note with it: HepG2 Attagene TRANS reporter, ERRa transactivation. Put shortly:
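HepG2 cells were transiently transfected with multiple GAL4-UAS reporter units, then dosed with compound for 24 h. Total RNA was reverse-transcribed, reporter cDNA PCR-amplified and fluorescently labelled, and fragments resolved by capillary electrophoresis; induction was compared with DMSO.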

Results filed as inconclusive are left out. Activity calls are given as the source filed them. Rule for the calls, unless noted: active = hit-call score of the fitted dose curve at least 0.9, where 1 is the maximum; inactive = score below 0.9.

4 compounds from PubChem BioAssay (EPA / NIEHS) can be followed below.

Paired box protein Pax-6 (Homo sapiens), sequence (P26367 whole entry, looked up): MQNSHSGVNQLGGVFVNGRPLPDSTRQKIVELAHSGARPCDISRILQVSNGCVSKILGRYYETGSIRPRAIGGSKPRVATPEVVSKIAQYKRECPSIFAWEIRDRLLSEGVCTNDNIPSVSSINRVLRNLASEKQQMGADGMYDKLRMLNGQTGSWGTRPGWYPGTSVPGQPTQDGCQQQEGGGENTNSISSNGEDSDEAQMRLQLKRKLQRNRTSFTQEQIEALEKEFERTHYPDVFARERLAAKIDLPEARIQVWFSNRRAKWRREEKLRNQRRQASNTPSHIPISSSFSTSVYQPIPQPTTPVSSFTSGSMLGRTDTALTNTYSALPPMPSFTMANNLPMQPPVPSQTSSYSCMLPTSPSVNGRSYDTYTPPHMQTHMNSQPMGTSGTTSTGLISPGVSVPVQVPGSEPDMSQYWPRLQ
X-box-binding protein 1 (Homo sapiens), sequence (P17861 whole entry, looked up): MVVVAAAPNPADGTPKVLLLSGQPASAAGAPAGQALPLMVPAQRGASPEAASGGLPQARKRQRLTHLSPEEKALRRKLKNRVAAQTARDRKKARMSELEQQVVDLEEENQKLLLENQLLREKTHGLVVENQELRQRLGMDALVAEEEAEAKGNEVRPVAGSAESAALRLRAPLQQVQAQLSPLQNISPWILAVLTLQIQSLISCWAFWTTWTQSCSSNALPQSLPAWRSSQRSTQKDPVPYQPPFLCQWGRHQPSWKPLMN
Signal transducer and activator of transcription 3 (Homo sapiens), sequence (P40763 whole entry, looked up): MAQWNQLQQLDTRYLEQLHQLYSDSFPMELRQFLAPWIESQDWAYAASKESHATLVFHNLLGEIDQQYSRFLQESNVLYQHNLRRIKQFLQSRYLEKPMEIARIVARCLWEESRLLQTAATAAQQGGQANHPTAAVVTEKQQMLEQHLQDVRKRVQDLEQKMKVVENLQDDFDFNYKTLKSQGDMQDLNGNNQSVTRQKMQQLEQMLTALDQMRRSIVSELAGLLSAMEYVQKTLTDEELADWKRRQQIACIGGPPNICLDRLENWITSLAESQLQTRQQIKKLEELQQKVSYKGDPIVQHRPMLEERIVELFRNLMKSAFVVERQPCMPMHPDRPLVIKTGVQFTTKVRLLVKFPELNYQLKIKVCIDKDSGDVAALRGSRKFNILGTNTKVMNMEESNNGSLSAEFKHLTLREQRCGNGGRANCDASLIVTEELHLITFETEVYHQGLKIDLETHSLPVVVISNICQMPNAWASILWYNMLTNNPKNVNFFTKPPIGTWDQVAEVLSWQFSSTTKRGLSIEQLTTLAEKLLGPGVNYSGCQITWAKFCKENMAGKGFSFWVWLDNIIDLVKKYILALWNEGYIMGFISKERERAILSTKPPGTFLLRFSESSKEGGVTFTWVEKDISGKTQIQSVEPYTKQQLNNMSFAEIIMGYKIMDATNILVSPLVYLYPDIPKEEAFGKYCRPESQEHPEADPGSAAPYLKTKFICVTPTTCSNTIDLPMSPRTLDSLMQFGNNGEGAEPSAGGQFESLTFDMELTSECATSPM
Transcription factor Sp1 (Homo sapiens), sequence (P08047 whole entry, looked up): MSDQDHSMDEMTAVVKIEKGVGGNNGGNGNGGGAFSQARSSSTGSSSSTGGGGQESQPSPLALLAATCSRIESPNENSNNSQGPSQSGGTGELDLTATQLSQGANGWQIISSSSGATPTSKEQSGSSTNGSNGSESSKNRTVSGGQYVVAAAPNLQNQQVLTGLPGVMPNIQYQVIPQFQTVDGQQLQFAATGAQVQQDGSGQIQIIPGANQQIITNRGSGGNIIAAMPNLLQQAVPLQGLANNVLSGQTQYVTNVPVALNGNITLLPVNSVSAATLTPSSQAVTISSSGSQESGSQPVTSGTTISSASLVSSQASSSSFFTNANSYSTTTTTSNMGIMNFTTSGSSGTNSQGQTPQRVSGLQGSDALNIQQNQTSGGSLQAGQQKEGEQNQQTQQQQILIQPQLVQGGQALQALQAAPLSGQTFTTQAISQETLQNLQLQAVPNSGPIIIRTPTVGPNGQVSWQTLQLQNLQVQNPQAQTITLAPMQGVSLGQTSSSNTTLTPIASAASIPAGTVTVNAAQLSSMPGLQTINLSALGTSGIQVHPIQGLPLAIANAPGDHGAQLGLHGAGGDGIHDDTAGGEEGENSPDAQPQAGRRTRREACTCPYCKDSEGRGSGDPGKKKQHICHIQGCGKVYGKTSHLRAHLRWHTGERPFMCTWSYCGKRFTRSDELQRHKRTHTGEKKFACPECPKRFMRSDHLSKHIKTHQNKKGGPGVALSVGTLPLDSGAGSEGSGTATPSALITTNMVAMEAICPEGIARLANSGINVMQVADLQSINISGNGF
Nuclear receptor subfamily 1 group I member 3 (Homo sapiens), sequence (Q14994 whole entry, looked up, the tested form may be a part): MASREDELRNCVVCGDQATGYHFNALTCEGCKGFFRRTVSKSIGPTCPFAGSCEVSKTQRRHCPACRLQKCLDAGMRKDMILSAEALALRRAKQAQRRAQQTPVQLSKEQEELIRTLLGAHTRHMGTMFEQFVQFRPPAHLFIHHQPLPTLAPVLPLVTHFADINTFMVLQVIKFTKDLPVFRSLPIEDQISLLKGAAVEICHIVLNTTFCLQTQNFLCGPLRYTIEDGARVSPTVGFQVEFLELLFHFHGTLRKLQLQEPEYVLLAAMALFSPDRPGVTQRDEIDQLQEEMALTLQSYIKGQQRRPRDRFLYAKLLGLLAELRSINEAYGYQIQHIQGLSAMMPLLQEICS
Estrogen receptor (Homo sapiens), sequence (P03372 whole entry, looked up, the tested form may be a part): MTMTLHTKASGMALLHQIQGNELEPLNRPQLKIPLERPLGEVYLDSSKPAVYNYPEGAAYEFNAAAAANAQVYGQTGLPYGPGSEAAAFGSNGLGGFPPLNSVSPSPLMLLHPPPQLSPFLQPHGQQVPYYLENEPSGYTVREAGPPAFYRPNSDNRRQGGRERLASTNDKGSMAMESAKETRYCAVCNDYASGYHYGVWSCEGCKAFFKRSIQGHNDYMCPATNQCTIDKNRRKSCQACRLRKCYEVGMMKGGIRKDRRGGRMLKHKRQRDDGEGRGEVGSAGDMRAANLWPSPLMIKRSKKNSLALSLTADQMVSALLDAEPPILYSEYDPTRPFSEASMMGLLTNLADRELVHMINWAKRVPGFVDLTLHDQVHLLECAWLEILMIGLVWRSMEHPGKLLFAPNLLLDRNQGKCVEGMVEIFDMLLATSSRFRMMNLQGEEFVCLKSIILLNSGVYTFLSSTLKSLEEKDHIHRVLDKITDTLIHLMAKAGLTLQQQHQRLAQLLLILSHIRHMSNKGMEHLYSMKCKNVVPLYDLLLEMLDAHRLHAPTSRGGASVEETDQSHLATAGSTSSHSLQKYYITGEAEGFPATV
Steroid hormone receptor ERR1 (Homo sapiens), sequence (P11474 whole entry, looked up, the tested form may be a part): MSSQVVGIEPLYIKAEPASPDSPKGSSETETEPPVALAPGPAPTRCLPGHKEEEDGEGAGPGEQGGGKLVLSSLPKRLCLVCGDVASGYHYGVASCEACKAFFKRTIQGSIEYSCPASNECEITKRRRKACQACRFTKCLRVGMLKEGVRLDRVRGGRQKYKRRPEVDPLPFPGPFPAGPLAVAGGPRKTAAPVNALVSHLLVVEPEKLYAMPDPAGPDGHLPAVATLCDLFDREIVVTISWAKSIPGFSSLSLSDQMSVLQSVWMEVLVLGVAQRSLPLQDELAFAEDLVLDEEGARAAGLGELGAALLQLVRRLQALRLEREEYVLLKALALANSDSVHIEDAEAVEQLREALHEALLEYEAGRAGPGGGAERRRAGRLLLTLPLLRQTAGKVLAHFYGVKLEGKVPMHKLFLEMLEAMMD
Estrogen-related receptor gamma (Homo sapiens), sequence (P62508 whole entry, looked up, the tested form may be a part): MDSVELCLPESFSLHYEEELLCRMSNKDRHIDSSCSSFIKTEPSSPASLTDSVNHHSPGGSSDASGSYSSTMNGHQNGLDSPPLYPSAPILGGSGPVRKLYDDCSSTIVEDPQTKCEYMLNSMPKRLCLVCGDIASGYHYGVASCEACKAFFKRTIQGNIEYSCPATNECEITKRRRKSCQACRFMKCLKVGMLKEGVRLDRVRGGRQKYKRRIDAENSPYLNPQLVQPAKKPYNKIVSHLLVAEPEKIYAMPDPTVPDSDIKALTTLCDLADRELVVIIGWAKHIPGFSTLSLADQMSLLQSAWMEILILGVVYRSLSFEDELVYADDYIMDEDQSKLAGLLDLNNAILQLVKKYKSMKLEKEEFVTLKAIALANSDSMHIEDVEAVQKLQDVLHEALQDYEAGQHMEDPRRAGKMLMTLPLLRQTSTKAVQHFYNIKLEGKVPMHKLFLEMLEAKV

Regarding `N[C@H]1C(O)O[C@H](CO)[C@H](O)[C@@H]1O` (stereo partly drawn), the compound was called inactive in assay [1], in [2], in assay [3], in assay [4], in assay [5] and in assay [6]. Further, the outcome in [7], in [8], in assay [9], in assay [10], in assay [11] and in assay [12] was inactive. The result in [13], in [14], in [15], in assay [16] and in assay [17] was inactive.
Turning to `CCO[Si](CCCN=C=O)(OCC)OCC`, the compound was classed as inactive in assay [1], in assay [3], in assay [4], in assay [5], in assay [6] and in assay [7]. Besides, the call in [8], in assay [9], in [10], in assay [11], in assay [12] and in assay [18] was inactive. The compound was classed as inactive in [14], in [15] and in [16]. In assay [2], the concentration at half-maximal activity (AC50) – broadly, the concentration giving half of the maximal activity seen – is 13.9 µM (active).
On to `CC=C1CC2C=CC1C2` (stereo not drawn), for which the compound was classed as inactive in assay [1], in assay [3], in assay [4], in assay [5], in assay [6] and in assay [7]. Moreover, the call in assay [8], in assay [9], in [11], in assay [19], in [12] and in assay [14] was inactive. For the same compound, in assay [15], the call was inactive. Further, in [2], the AC50 is 3.1 µM (active).
Regarding `Cc1cccc(OCCOc2cccc(C)c2)c1`, the result in [1], in assay [2], in assay [3], in assay [4], in assay [5] and in assay [6] was inactive. Further, the call in assay [7], in assay [8], in assay [9], in [10], in assay [19] and in [18] was inactive. For the same compound, the call in assay [13], in [20], in [14] and in assay [15] was inactive.
